# Test results reported in PubChem BioAssay (Tox21).
# Records with an inconclusive call do not appear. A call without a number means that no potency is given here. Unmarked numbers belong to inactive results. Activity calls are given as the source filed them. Unless noted, the call rests on the fitted dose curve; in most records, active means well fitted curve in the direction sought with a large enough effect in the repeat runs; inconclusive means weak or mixed curves; inactive means no such curve, though single readings can be large; an effect the other way counts as inactive or inconclusive.
# How the values were obtained:
# [1] = qHTS assay to identify small molecule agonists of the endoplasmic reticulum stress response signaling pathway - cell viability counter screen (AID 1159517; calls by dose curve; further: nearly all actives have a fitted effect of over 50% in size; further: potency means the concentration at half of the fitted maximal effect;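 on activity change, negative = cytotoxicity: HeLa cells carrying an ER stress response element beta-lactamase reporter; series mostly up to about 61 µM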)
# Outline: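 After overnight attachment, ESRE-bla HeLa cells were treated with Tox21 library compounds for 5 hr. CellTiter-Glo luminescence, read 30 min post-addition at room temperature, reported viability.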
# [2] = qHTS assay to identify small molecule antagonists of the retinoid-related orphan receptor gamma (ROR-gamma) signaling pathway - cell viability counter screen (AID 1159520); further: nearly all actives have a fitted effect of over 50% in size; further: potency means the concentration at half of the fitted maximal effect
# Outline: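 Cytotoxicity was read from cellular ATP (CellTiter-Glo luminescence) after 16 hr at 37 C with 1 uM doxycycline induction. The inducer was added 2 hr after compound transfer to Tet-on ROR gamma CHO cells.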
# [3] = target: Nuclear receptor ROR-gamma (Homo sapiens) (UniProt P51449); test: qHTS assay to identify small molecule antagonists of the retinoid-related orphan receptor gamma (ROR-gamma) signaling pathway (AID 1159521; further: nearly all actives have a fitted effect of over 50% in size; further: potency means the concentration at half of the fitted maximal effect;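 on activity change, negative = inhibition: CHO cells with doxycycline inducible ROR-gamma driving an RORE luciferase reporter; top concentration of the series differs between compounds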)
# Outline: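 Inducible-expression reporter assay: doxycycline (1 uM final) switched on RORγ in CHO cells bearing a ROR response element-luciferase construct, with test compounds present from 2 h beforehand. Decreased luminescence after 16 h defined antagonist activity.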
# [4] = qHTS assay to identify small molecule agonists of the AP-1 signaling pathway - cell viability counter screen (AID 1159525; calls by dose curve; further: nearly all actives have a fitted effect of over 55% in size; further: potency means the concentration at half of the fitted maximal effect)
# Outline: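 Intracellular ATP by Cell Titer Glo luminescence (30 min, RT) in the same ME-180 AP-1-bla wells after the 5 h compound exposure at 37 °C. Normalised to tetra n-octyl ammonium bromide and DMSO controls.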
# [5] = qHTS assay to identify small molecule antagonists of the retinoid acid receptor (RAR) signaling pathway - cell viability counter screen (AID 1159551); further: nearly all actives have a fitted effect of over 35% in size; further: potency means the concentration at half of the fitted maximal effect
# Outline: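 Cells (C3RL4) are plated, incubated overnight, dosed with compound in DMSO, then given retinol at 1 uM final. After 6 h at 37 C, CellTiter-Glo is added and luminescence read following 30 min at room temperature.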
# [6] = qHTS assay to identify small molecule antagonists of the retinoic acid receptor (RAR) signaling pathway (AID 1159552; further: nearly all actives have a fitted effect of over 50% in size; further: potency means the concentration at half of the fitted maximal effect)
# Outline: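 Antagonism of retinol-induced RARE reporter activity was measured in C3RL4 cells. Exposure to compounds and 1 uM final retinol lasted 6 hr at 37 C, with luminescence as endpoint.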
# [7] = qHTS assay to identify small molecule agonists of the retinoic acid receptor (RAR) signaling pathway (AID 1159553)
# Outline: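 Seed C3RL4 reporter cells at 1,000 per well and incubate overnight at 37 C. Add compounds in DMSO, incubate 6 hr. Add luciferase reagent, wait 30 min at room temperature, read luminescence.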
# [8] = qHTS assay to identify small molecule antagonists of the estrogen related receptor (ERR) signaling pathway - cell viability counter screen (AID 1224818); further: series mostly up to about 46 µM
# Outline: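 ERR cells, 2,000/well; 6 h settle at 37 C/5% CO2; compound pin transfer (DMSO); 17.5 h at 37 C; CellTiter-Fluor, 30 min, fluorescence read.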
# [9] = qHTS assay to identify small molecule agonists of the estrogen related receptor (ERR) signaling pathway (AID 1224820)
# Outline: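 Luminescence readout (One-Glo, 30 min RT) from NTP-supplied ERR cell line exposed to compounds for 18 h at 37 C. Cells seeded 2,000 per well and pre-incubated 6 h before pin-tool compound transfer.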
# [10] = tested on: estrogen-related receptor alpha (ERRalpha) with PGC-1alpha coactivator, human; test: qHTS assay to identify small molecule antagonists of the estrogen related receptor signaling pathway with the pleiotropic PPARgamma coactivator (PGC) (AID 1224821; calls by dose curve)
# Outline: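 PGC/ERR reporter cells; 6 h pre-incubation 37 C/5% CO2; pin-tool compound in DMSO, 18 h 37 C; One-Glo added, 30 min RT; luminescence read. qHTS antagonist mode.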
# [11] = qHTS assay to identify small molecule antagonists of the estrogen related receptor signaling pathway with the pleiotropic PPARgamma coactivator (PGC) cell viability counter screen (AID 1224822; further: potency means the concentration at half of the fitted maximal effect;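 further: viability read after 17.5 h compound exposure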; on viability change, negative = cytotoxic: series mostly up to about 46 µM)
# Outline: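 Multiplexed viability counter screen run in PGC/ERR cells treated with compounds for 17.5 h at 37 C; live-cell protease signal measured by CellTiter-Fluor fluorescence.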
# [12] = qHTS assay to identify small molecule agonists of the estrogen related receptor signaling pathway with the pleiotropic PPARgamma coactivator (PGC) (AID 1224823)
# Outline: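 Luminescence readout (One-Glo, 30 min RT) from PGC/ERR cell line treated 18 h at 37 C with pin-tool-delivered DMSO compound solutions; cells plated 6 h before dosing. Quantitative HTS format.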
# [13] = qHTS assay to identify small molecule agonists of the RXR signaling pathway - cell viability counter screen (AID 1159529); further: nearly all actives have a fitted effect of over 50% in size; further: potency means the concentration at half of the fitted maximal effect; on activity change, negative = cytotoxicity: series mostly up to about 77 µM
# Outline: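 Counter screen: CellTiter-Glo luminescence. Cells: RXR-alpha-UAS-bla HEK 293T. Medium: 2% charcoal-stripped FBS. Treatment: 16 h, 37 C. Reagent incubation: 30 min, RT.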
# [14] = qHTS assay to identify small molecule antagonists of the estrogen related receptor (ERR) signaling pathway (AID 1224819)
# Outline: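 qHTS in ERR cells, 2,000/well, 1536 format. Cpd (DMSO) added after 6 h settle, 18 h 37 C. One-Glo luminescence, 30 min RT.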
# [15] = qHTS assay to identify small molecule agonists of the vitamin D receptor (VDR) signaling pathway - cell viability counter screen (AID 743224); further: nearly all actives have a fitted effect of over 50% in size; further: potency means the concentration at half of the fitted maximal effect; on activity change, negative = cytotoxicity: series mostly up to about 63 µM
# Outline: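 Cells: VDR-bla, 2,000/well, settled 4 h. Treatment: compounds in DMSO, 16 h, 37C/5% CO2. Readout: CellTiter-Glo luminescence after 30 min RT.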
# [16] = qHTS assay to identify small molecule antagonists of the vitamin D receptor (VDR) signaling pathway - cell viability counter screen (AID 743225); further: nearly all actives have a fitted effect of over 50% in size; further: potency means the concentration at half of the fitted maximal effect
# Outline: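 Same-well multiplex: following 16 h treatment of HEK 293T cells carrying a UAS-driven beta-lactamase reporter with compound and agonist (3 nM final), and a 2 h FRET substrate step, CellTiter-Glo was added and luminescence read after 30 min.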
# [17] = qHTS assay to identify small molecule antagonists of the estrogen related receptor (ERR) signaling pathway from Tox21 library - cell viability counter screen (AID 1224834); further: nearly all actives have a fitted effect of over 30% in size; further: potency means the concentration at half of the fitted maximal effect
# Outline: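 ERR cells, 2,000/well; 6 h settle at 37 C/5% CO2; pin-tool compound transfer in DMSO; 17.5 h at 37 C; CellTiter-Fluor, 30 min; fluorescence intensity.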
# [18] = qHTS assay to identify small molecule agonists of the AP-1 signaling pathway (AID 1159526; calls by dose curve)
# [19] = target: Retinoic acid receptor RXR-alpha (Homo sapiens) (UniProt P19793); test: qHTS assay to identify small molecule agonists of the RXR signaling pathway (AID 1159527; calls by dose curve; further: nearly all actives have a fitted effect of over 35% in size)
# Retinoic acid receptor RXR-alpha (Homo sapiens), sequence (P19793 whole entry, looked up): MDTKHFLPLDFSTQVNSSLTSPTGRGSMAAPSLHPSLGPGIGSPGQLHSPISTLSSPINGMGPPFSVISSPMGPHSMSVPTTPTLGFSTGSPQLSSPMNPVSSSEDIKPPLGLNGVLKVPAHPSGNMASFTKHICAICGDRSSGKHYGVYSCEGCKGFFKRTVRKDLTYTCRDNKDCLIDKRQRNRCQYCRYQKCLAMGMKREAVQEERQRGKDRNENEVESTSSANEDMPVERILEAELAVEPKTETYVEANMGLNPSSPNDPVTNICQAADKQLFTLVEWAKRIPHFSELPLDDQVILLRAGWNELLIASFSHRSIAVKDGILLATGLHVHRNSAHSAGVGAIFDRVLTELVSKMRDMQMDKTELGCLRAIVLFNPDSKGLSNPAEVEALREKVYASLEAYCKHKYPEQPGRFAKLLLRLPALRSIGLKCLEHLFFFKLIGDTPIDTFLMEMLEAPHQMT
# Outline: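 Compounds in DMSO were added to RXR-alpha-UAS-bla HEK 293T cells kept in 2% charcoal-stripped serum, and incubated 16 hr at 37 C with 5% CO2. Reporter signal came from a 2 hr B/G FRET substrate step.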
smiles,measurement,setting,value
O=C(NO)c1ccccc1,Potency,[1],inactive
same,Potency,[2],inactive
same,Potency,[3],inactive
same,Potency,[4],inactive
same,Potency,[5],inactive
same,Potency,[6],inactive
same,Potency,[7],inactive
same,Potency,[8],inactive
same,outcome,[9],inactive
same,outcome,[10],inactive
same,Potency,[11],inactive
same,outcome,[12],inactive
O=C1NCN(c2ccccc2)C12CCN(CCCC(c1ccc(F)cc1)c1ccc(F)cc1)CC2,Potency,[1],23.9 µM (active)
same,Potency,[2],33.5 µM (active)
same,Potency,[3],26.6 µM (active)
same,Potency,[4],21.3 µM (active)
same,Potency,[13],21.3 µM (active)
same,Potency,[6],29.8 µM (active)
same,Potency,[14],23.7 µM (active)
same,outcome,[9],inactive
same,outcome,[10],inactive
same,Potency,[11],22.8 µM (active)
same,outcome,[12],inactive
CCC(C)c1cc([N+](=O)[O-])cc([N+](=O)[O-])c1OC(=O)OC(C)C (configuration not stated),Potency,[15],54.9 µM (active)
same,Potency,[16],34.7 µM (active)
same,Potency,[1],34.7 µM (active)
same,Potency,[2],61.1 µM (active)
same,Potency,[3],19.3 µM (active)
same,Potency,[4],inactive
same,Potency,[6],34.4 µM (active)
same,Potency,[7],inactive
same,Potency,[17],24.3 µM (active)
COc1cc(C(=O)NS(=O)(=O)c2ccccc2C)ccc1Cc1cn(C)c2ccc(NC(=O)OC3CCCC3)cc12,Potency,[15],inactive
same,Potency,[16],inactive
same,Potency,[1],inactive
same,Potency,[2],inactive
same,Potency,[3],inactive
same,Potency,[13],inactive
same,Potency,[5],inactive
same,Potency,[6],inactive
same,Potency,[7],inactive
same,Potency,[17],inactive
C[C@@]12C(=O)OC(=O)[C@]1(C)C1CCC2O1,Potency,[1],inactive
same,Potency,[2],4.22 µM (active)
same,Potency,[3],4.22 µM (active)
same,Potency,[13],inactive
same,Potency,[5],8.41 µM (active)
same,Potency,[17],6.68 µM (active)
O=C1c2c(O)ccc([N+](=O)[O-])c2C(=O)c2c([N+](=O)[O-])ccc(O)c21,Potency,[15],10.9 µM (active)
same,Potency,[16],9.68 µM (active)
same,Potency,[1],24.3 µM (active)
same,Potency,[2],27.1 µM (active)
same,Potency,[3],24.1 µM (active)
same,Potency,[4],24.3 µM (active)
same,Potency,[13],17.2 µM (active)
same,Potency,[5],48.1 µM (active)
same,Potency,[6],27.1 µM (active)
COC(=O)NCCC[Si](OC)(OC)OC,Potency,[16],inactive
same,Potency,[1],inactive
same,Potency,[2],inactive
same,Potency,[3],54.5 µM (active)
same,Potency,[4],inactive
same,Potency,[5],inactive
same,Potency,[17],inactive
COc1cc(C(C)C)c2c(c1)S(=O)(=O)N(COc1cc(=O)n3cccc(OCCN4CCCCC4)c3n1)C2=O,Potency,[15],inactive
same,Potency,[16],inactive
same,Potency,[1],inactive
same,"activity change, negative = inhibition",[3],-4.73% [at 19 µM]
same,"viability change, negative = cytotoxic",[4],-17.4% [at 15.8 µM]
same,activation,[18],7.65% [at 15.8 µM]
same,"activity change, negative = cytotoxicity",[13],-5.15% [at 15.8 µM]
same,"activity, negative = inhibition",[6],1.67% [at 19 µM]
same,Potency,[7],inactive
CN1[C@@H]2CC[C@H]1CC(OC(=O)C(CO)c1ccccc1)C2 (some centres not stated),Potency,[1],inactive
same,Potency,[2],inactive
same,Potency,[4],inactive
same,Potency,[18],inactive
same,Potency,[19],inactive
same,Potency,[13],48.9 µM (active)
same,Potency,[5],inactive
same,Potency,[17],inactive
CCCCCCCCCCCCCOP(=O)(O)O,Potency,[15],inactive
same,Potency,[1],30.9 µM (active)
same,Potency,[2],inactive
same,Potency,[4],inactive
same,Potency,[13],inactive
same,Potency,[5],inactive
same,Potency,[6],inactive
same,Potency,[7],inactive
Clc1ccccc1CN1CCc2sccc2C1,Potency,[15],inactive
same,Potency,[16],inactive
same,Potency,[1],inactive
same,Potency,[2],inactive
same,Potency,[13],inactive
same,Potency,[17],inactive
S=C(SSSSSSC(=S)N1CCCCC1)N1CCCCC1,Potency,[15],0.271 µM (active)
same,Potency,[16],inactive
same,Potency,[1],inactive
same,Potency,[3],0.239 µM (active)
same,"viability change, negative = cytotoxic",[4],2.16% [at 15.8 µM]
same,Potency,[13],0.606 µM (active)
same,"activity, negative = inhibition",[6],-10.6% [at 19 µM]
CCCCCCCCCCOCC(O)CN (configuration not stated),Potency,[1],21.3 µM (active)
same,Potency,[3],26.6 µM (active)
same,Potency,[18],inactive
CC(CN(C)C)CN1c2ccccc2CCc2ccccc21 (configuration not stated),Potency,[16],inactive
same,Potency,[1],inactive
same,Potency,[2],inactive
same,Potency,[13],9.52 µM (active)
same,Potency,[5],inactive
same,Potency,[8],inactive
same,Potency,[11],inactive
c1cc2c3c(c1)ccc1cccc(c13)C2,Potency,[15],56.1 µM (active)
same,Potency,[1],inactive
same,Potency,[3],inactive
same,Potency,[4],inactive
same,Potency,[5],inactive
same,Potency,[6],inactive
same,Potency,[7],inactive
same,Potency,[17],inactive
O=C1c2c(O)ccc(O)c2C(=O)c2c(NCCNCCO)ccc(NCCNCCO)c21,Potency,[1],inactive
same,Potency,[2],23.7 µM (active)
same,Potency,[3],inactive
same,Potency,[6],0.119 µM (active)
same,Potency,[8],inactive
same,Potency,[14],1.44 µM (active)
same,outcome,[9],inactive
same,outcome,[12],inactive
CCCCOc1ccc(C(=O)CCN2CCCCC2)cc1,Potency,[16],inactive
same,Potency,[1],inactive
same,Potency,[2],26.6 µM (active)
same,Potency,[4],inactive
same,Potency,[18],inactive
same,Potency,[5],inactive
same,Potency,[17],inactive
O=S(=O)(O)CCCN1CCOCC1,Potency,[16],inactive
same,Potency,[1],inactive
same,Potency,[2],inactive
same,Potency,[4],inactive
same,Potency,[18],inactive
same,Potency,[19],inactive
same,Potency,[13],inactive
same,Potency,[6],inactive
same,Potency,[7],inactive
same,Potency,[17],inactive
CC(NCCC(c1ccccc1)c1ccccc1)c1ccccc1 (configuration not stated),Potency,[1],inactive
same,Potency,[3],29.8 µM (active)
same,Potency,[4],inactive
same,Potency,[17],29.8 µM (active)
Nc1cc(Cl)c([N+](=O)[O-])cc1O,Potency,[16],inactive
same,Potency,[1],inactive
same,Potency,[3],inactive
same,Potency,[4],inactive
same,Potency,[19],inactive
same,Potency,[13],inactive
same,Potency,[7],inactive
same,Potency,[17],54 µM (active)
